Screening data as filed in PubChem.
N-glyco inh = N-linked glycosylation inhibition; D54 ERlucT glycosylation luciferase reporter, 24 h; percent of 100 nM tunicamycin response; reporter increase, % at 12.5 µM; hit rate 0.23% among 360,000; AID 588692;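 active means mean luciferase reporter signal, scaled so untreated is 0 and the glycosylation-blocking control 100, at or above a set limit in every replicate; inconclusive means mean reaches the limit but not every replicate does; inactive means mean below the limit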;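 further: luciferase carries N-glycosylation sites so blocking glycosylation raises the light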
DSG3 Ab inh = blocks pemphigus antibody binding to human desmoglein-3. P32926. DSG3-coupled beads, scFv-anti-DSG3-GFP binding, flow cytometry; active compounds read low. binding (percent of control), % at 10 µM. hit rate 0.48% among 310,000;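 active means binding more than 3 SD below its plate's average and above zero; inconclusive means below that plate limit but binding exactly zero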;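 further: hits lower antibody fragment binding to DSG3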
ATG4B inhibitor = inhibitors of human ATG4B cysteine protease; inhibition, % at 8.33 µM; ATG4B cleavage of LC3-PLA2, NBD-HPC fluorescence, 1 h; Q9Y4P1; hit rate 0.51% among 340,000; AID 504462; in the data active means inhibition above about 40%
CaV13 FRET inh = Primary screen for inhibitors of IQ motif and Ca2+-dependent inactivation inhibitor domain binding in CACNA1D, Förster resonance energy transfer in living cells, …; HEK cells, CFP/YFP FRET ICDI-IQ, plate reader, 10 min; percent FRET-ratio fall versus neutral wells; inhibition, % at 12.3 µM; hit rate 0.098% among 340,000; AID 743397;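 active means mean replicate inhibition of at least 30% and at least 1% of replicates passing that level; inconclusive means only one of the two criteria is met; inactive means neither criterion is met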
NSD2 inh = inhibitors of human histone methyltransferase NSD2 | NSD2 peptide methylation, AlphaScreen, 120 min | inhibition, % at 12.5 µM | hit rate 0.54% among 310,000; in the data active means inhibition above about 50%
Target sequence (O96028 whole entry, looked up): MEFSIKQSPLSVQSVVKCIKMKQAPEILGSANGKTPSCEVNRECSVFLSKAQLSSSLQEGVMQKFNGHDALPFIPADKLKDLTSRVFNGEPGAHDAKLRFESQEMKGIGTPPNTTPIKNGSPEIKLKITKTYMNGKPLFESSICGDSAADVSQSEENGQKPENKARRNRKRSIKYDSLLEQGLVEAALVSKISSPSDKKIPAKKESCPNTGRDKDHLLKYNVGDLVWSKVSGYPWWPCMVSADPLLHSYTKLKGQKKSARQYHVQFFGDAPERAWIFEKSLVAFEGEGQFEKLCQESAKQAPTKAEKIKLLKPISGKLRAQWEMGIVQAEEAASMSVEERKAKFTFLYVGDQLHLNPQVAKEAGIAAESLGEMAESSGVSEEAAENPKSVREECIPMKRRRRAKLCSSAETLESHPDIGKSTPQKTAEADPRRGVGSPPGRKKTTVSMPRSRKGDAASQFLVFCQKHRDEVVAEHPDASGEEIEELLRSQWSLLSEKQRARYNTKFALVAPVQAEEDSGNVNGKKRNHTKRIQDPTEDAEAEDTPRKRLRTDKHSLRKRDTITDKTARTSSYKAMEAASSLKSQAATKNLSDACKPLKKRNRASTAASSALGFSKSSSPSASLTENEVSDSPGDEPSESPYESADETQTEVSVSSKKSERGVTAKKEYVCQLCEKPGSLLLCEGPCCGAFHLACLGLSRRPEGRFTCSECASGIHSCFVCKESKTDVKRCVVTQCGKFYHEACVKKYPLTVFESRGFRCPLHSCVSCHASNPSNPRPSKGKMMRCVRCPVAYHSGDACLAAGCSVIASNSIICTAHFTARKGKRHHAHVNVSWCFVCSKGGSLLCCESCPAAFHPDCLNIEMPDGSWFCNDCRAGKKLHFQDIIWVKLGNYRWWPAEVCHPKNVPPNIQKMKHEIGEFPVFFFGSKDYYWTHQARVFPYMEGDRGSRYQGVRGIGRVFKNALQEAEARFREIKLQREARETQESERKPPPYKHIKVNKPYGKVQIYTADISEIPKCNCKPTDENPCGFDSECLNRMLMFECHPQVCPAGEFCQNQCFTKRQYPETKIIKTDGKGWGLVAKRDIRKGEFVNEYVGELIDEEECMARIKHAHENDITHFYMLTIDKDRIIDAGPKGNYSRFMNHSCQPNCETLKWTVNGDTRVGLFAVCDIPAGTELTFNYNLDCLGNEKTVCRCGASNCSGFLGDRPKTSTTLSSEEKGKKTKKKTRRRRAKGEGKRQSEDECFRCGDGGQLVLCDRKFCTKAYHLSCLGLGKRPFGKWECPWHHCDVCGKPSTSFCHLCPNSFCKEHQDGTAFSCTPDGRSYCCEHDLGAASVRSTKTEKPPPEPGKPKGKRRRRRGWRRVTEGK
Vif imaging = inhibitors of HIV Vif; HEK293T cells, Vif self-association by quenched fluorescence, imaging, 24 h; inhibition, % at 7.49 µM; hit rate 0.35% among 340,000; in the data active means inhibition above about 50%, passing the limit was not always enough; inconclusive means no clear call, values can overlap the other calls; inactive means below about 31%
A number is an active result; 0 = inactive; ? = inconclusive; - = no result shown. The list is not random: actives were taken first. Their share in the collection is about 1.9%.

SMILES	N-glyco inh	DSG3 Ab inh	ATG4B inhibitor	CaV13 FRET inh	NSD2 inh	Vif imaging
COc1cccc(C(=O)NN2CC(O)=C(c3nc4ccccc4s3)C2=N)c1	0	0	0	0	0	0
NC(=O)c1nsc(C(=O)N(c2cccc(F)c2)C(C(=O)NC2CCCC2)c2ccc(O)cc2)c1N (stereo not drawn)	0	-	0	0	0	91
COc1ccc(N2CC(C(=O)Nc3nnc(SCC(=O)Nc4ccc(NC(C)=O)cc4)s3)CC2=O)cc1 (stereo not drawn)	0	85	-	0	0	0
O=C(COC(=O)/C=C/c1ccc(Br)o1)Nc1ccc2[nH]c(=O)[nH]c2c1	0	57	-	0	0	0
CC(=O)Nc1ccc(-c2cc(-c3ccccc3)nc(-c3ccccc3)n2)cc1	0	-15	0	0	0	0
CC(C(=O)Nc1ncn[nH]1)N1C(=O)c2ccccc2C1=O (stereo not drawn)	0	0	0	-	0	0
Cn1c(N)c(C(=O)COC(=O)c2cc(S(=O)(=O)N3CCOCC3)ccc2F)c(=O)n(C)c1=O	50	0	0	0	0	0
O=c1[nH]c2ccccc2nc1Cc1ccccc1	0	0	0	0	0	0
CC(C)(C)CNC(=O)c1cccc2c1C(=O)c1ccc(N3CCCC3)cc1S2(=O)=O	0	0	0	0	-	0
O=C1c2ccccc2[C@@H]2C[C@@H](O)[C@H](Nc3cccc4ccccc34)CCN12	0	0	0	0	-	83
COc1ccc(OC)c(/C=N/NC(=O)C(=O)N/N=C/c2cc(OC)ccc2OC)c1	0	53.8	0	0	0	0
COc1ccc(/C=N/N=C2/NC(=O)C(c3ccccc3)(c3ccccc3)S2)cc1	0	0	0	0	0	0
COc1cccc(NC(=O)NC2CC(=O)N(c3ccc4c(c3)OCCO4)C2)c1 (stereo not drawn)	0	0	0	0	0	0
O=C(Cc1cscn1)c1ccc(O)cc1O	0	0	0	0	0	0
CCn1cc(CN2CCCC(C(=O)Nc3cccc(-c4cc5ccccc5[nH]4)c3)C2)c(C)n1 (stereo not drawn)	0	0	0	0	0	53
COc1ccc(/C=C/C(=O)c2ccc3c4c(cccc24)CC3)cc1OC	34	0	0	0	0	0
O=C(O)COc1ccc(/C=N/NC(=O)c2ccc(-c3csc(Nc4ccc(Cl)cc4)n3)cc2)cc1	0	30.6	0	0	0	0
COc1cccc2cc(C(=O)Nc3cc(Cl)ccc3N3CCOCC3)c(=O)oc12	0	0	0	-	-	0
N=C1C(c2nc3ccccc3s2)=C(O)CN1NC(=O)c1ccco1	0	76	0	0	0	0
COc1cc2ccccc2cc1C(=O)NCc1ccncc1	0	-	0	-	0	0
Cc1ccc(OCc2nnc(SCC(=O)NC3CCCCC3)n2C)cc1	0	0	0	-	0	0
CN(C)C(=S)Nc1ccc(N2CCOCC2)cc1	0	-	0	0	0	0
OCCNc1ncnc2c1ncn2[C@H]1CN(Cc2ccco2)C[C@@H](CO)O1	0	-	-	0	0	0
COc1ccc(-c2nnc3sc(CN4C(=O)c5ccccc5C4=O)nn23)cc1	0	0	0	-	0	-
Cc1cc(C)cc(NC(=O)Cn2ncn3c(cc4ccccc43)c2=O)c1	0	82	0	0	0	0
SMILES	N-glyco inh	DSG3 Ab inh	ATG4B inhibitor	CaV13 FRET inh	NSD2 inh	Vif imaging
O=C(Nc1ccc(NC(=O)c2cccs2)cc1)c1cccs1	0	22	0	0	0	0
Cn1c(C(C#N)C(=O)c2sc3ccccc3c2Cl)nc2ccccc21 (stereo not drawn)	0	0	0	0	0	0
CS(=O)(=O)N(CC(=O)NCc1ccc2c(c1)OCO2)c1ccc(Cl)cc1	0	0	0	0	0	0
Cc1nn(CC(=O)NCCCN2CCC(Cc3ccccc3)CC2)c(=O)c2cc(-c3ccccc3)nn12	0	0	0	0	0	0
Cc1ccc(S(=O)(=O)N(C)CC(=O)OCC(=O)c2c(N)n(C)c(=O)n(C)c2=O)cc1	0	0	0	0	0	0
CC(C)C[C@H](NC(=O)OC(C)(C)C)C(=O)N/N=C/c1ccc2nccnc2c1	0	0	0	0	0	0
c1ccc(CN2CCN(c3ncccn3)CC2)cc1	0	0	0	0	0	0
Cc1sc(NC(=O)COc2ccccc2)c(C#N)c1-c1ccccc1	0	0	0	0	0	0
C[C@H]1[C@H](C)CC[C@]2(C(=O)O)CC[C@]3(C)C(=CC[C@@H]4[C@@]5(C)C[C@@H](O)[C@H](O)C(C)(C)[C@@H]5CC[C@]43C)[C@H]12	0	84.9	0	-	-	-
CCOc1ccc(C2CC(c3c(O)c4ccccc4oc3=O)=NN2c2ccccc2)cc1OC (stereo not drawn)	0	0	0	165	0	0
COc1cc(CNCc2ccccc2)c(Br)cc1OC1CCCC1	0	0	0	0	0	75
CCCS(=O)(=O)N1CCCC(C(=O)NCCN2CCC(Cc3ccccc3)CC2)C1 (stereo not drawn)	0	0	0	-	0	0
COc1ccccc1OCc1ccc(C(=O)N(C)c2ccccc2)o1	0	0	0	38.7	0	0
COc1ccc2cc3c(N)nn(C(=O)c4ccc(F)cc4)c3nc2c1	0	62	0	0	0	0
Cc1oc(-c2ccccc2F)nc1CS(=O)CC(=O)NCc1ccc(Cl)cc1 (stereo not drawn)	0	-11.9	0	0	0	0
Cc1ccc2oc(=O)c3cnn(CC(=O)N(CCC(C)C)Cc4ccco4)c3c2c1	0	0	0	0	-	0
CC(CCc1ccccc1)NC(=O)[C@@H]1Cc2ccccc2CN1 (stereo partly drawn)	0	0	0	0	0	0
CCCN(CCC)S(=O)(=O)c1ccc(C(=O)Nc2ccc(OCC(=O)N3CCOCC3)cc2)cc1	40	0	0	0	0	0
CCN1CC=C2C(C1)C(c1ccc(Cl)s1)C(C#N)=C(N)C2(C#N)C#N (stereo not drawn)	0	-	0	0	0	87
Cc1cc(-c2ccccc2)c2ccc(NC(=O)C(C)(C)C)nc2n1	0	0	0	45	0	0
C[C@@H]1COC(=O)[C@@H](CC(=O)OC(C)(C)C)C/C=C\C[C@H](CC(=O)N(CCO)Cc2ccccc2)C(=O)N1	0	0	0	0	-	0
COc1ccc(-c2cc(-c3nnc(SCC(=O)N4CCOCC4)n3N)[nH]n2)cc1	-	-	-	-	0	-
CCOC(=O)C1=C(C)NC(C)=C(C(=O)OC)C1c1cccc([N+](=O)[O-])c1 (stereo not drawn)	0	0	0	0	-	135
COC(=O)c1ccc(COc2ccccc2/C=C(\C#N)C(=O)Nc2c(C)cccc2C)cc1	37	0	0	0	0	-
CCCCCCNC(=O)c1cc(S(=O)(=O)N2CCc3ccccc32)ccc1F	0	87	0	0	0	0
Cn1c(=O)c(C(=O)Nc2ncccc2O)c(O)c2ccccc21	0	0	0	0	0	0
COC(=O)c1cccc(NC(=S)NCCC2=CCCCC2)c1	0	0	0	-	0	55.1
CCOc1cc(-c2cc(-c3ccc(N)cc3)nc(N)c2C#N)ccc1O	0	0	0	0	0	0
COc1cccc(N2CCN(S(=O)(=O)c3cc4c(cc3C)N(C)CCO4)CC2)c1	0	0	0	0	-	76.2
